About 79,000 compounds went through this panel and 15% of them were active in at least one assay; those are over-represented in the sample as a whole. Active and inactive are the calls of the source. Rule as the data show it: active = growth inhibition above about 70%; inactive = the rest.
How the values were obtained:
[1] = NCI Yeast Anticancer Drug Screen. Data for the rad52 strain (AID 147);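 also: 0% = growth of vehicle-treated control cultures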; settings: S. cerevisiae rad52 mutant growth inhibition, active compounds read high
Summary of the method: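 DNA repair-defective yeast; compound exposure; growth scored against vehicle controls.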

[2] = NCI Yeast Anticancer Drug Screen. Data for the wt1 strain (AID 149);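 also: 0% = growth of vehicle-treated wt1 cultures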; settings: S. cerevisiae wt1 strain (SPY 50644) growth inhibition, active compounds read high
Summary of the method: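 Growth inhibition read against vehicle controls after compound exposure of the wt1 yeast strain.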

[3] = NCI Yeast Anticancer Drug Screen. Data for the rad50EPP+ strain (AID 151);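 also: 0% = growth of vehicle-treated control cultures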; settings: S. cerevisiae rad50 mutant strain, active compounds read high
Summary of the method: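 rad50EPP+ yeast treated with test compounds. Readout: growth vs vehicle control.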

[4] = NCI Yeast Anticancer Drug Screen. Data for the mgt1 strain (AID 153); settings: S. cerevisiae mgt1 mutant growth inhibition, active compounds read high
Summary of the method: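 Growth inhibition relative to vehicle controls was scored for the mgt1 yeast strain after compound exposure.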

[5] = NCI Yeast Anticancer Drug Screen. Data for the rad50 strain (AID 155);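 also: 0% = growth of vehicle-only cultures of the same strain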; settings: S. cerevisiae rad50 strain growth inhibition, active compounds read high
Summary of the method: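 Readout: growth inhibition relative to vehicle-treated cultures. Compound exposure was carried out in a genetically defined yeast strain deficient in DNA damage repair.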

[6] = NCI Yeast Anticancer Drug Screen. Data for the mec2-1 strain (AID 157); settings: S. cerevisiae mec2-1 strain, active compounds read high
Summary of the method: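 Growth inhibition is read against vehicle-treated controls after compound exposure of the mec2-1 yeast strain, which is defective in DNA damage repair or cell cycle control.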

[7] = NCI Yeast Anticancer Drug Screen. Data for the rad14 strain (AID 159);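 also: 0% = growth of vehicle-treated control cultures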; settings: S. cerevisiae rad14 strain growth inhibition, active compounds read high
Summary of the method: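 Growth inhibition vs vehicle controls; genetically altered yeast strain (DNA damage repair defect) treated with test compounds.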

[8] = NCI Yeast Anticancer Drug Screen. Data for the sgs1 mgt1 strain (AID 161);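 also: 0% = growth of cultures given vehicle only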; settings: S. cerevisiae sgs1 mgt1 strain, active compounds read high
Summary of the method: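 Yeast cells carrying a defined DNA-repair defect were exposed to test compounds. Growth inhibition was measured relative to vehicle-treated controls.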

[9] = NCI Yeast Anticancer Drug Screen. Data for the CLN2oe strain (AID 163);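 also: 0% = growth of vehicle-only control cultures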; settings: S. cerevisiae CLN2oe strain, active compounds read high
Summary of the method: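 Compound-treated yeast; growth vs vehicle ctrl = % inhibition. Genetically altered strain (cell-cycle control).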

[10] = NCI Yeast Anticancer Drug Screen. Data for the cln2 rad14 strain (AID 165);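 also: 0% = growth equal to vehicle treated cultures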; settings: S. cerevisiae cln2 rad14 strain, active compounds read high
Summary of the method: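 Growth inhibition, relative to vehicle-treated controls, is the read-out. The test organism is a yeast strain with defined genetic alterations, cln2 rad14.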

[11] = NCI Yeast Anticancer Drug Screen. Data for the bub3 strain (AID 167); settings: S. cerevisiae bub3 mutant strain, active compounds read high
Summary of the method: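 Readout: yeast growth inhibition, expressed relative to vehicle-only wells. The test organism is a mutant strain from a panel with lesions in DNA repair or checkpoint genes.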

[12] = NCI Yeast Anticancer Drug Screen. Data for the wt2 strain (AID 169);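 also: 0% = growth of vehicle-treated yeast cultures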; settings: S. cerevisiae wt2 strain growth inhibition, active compounds read high
Summary of the method: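 Compound exposure of yeast; growth compared with vehicle controls; inhibition reported.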

[13] = NCI Yeast Anticancer Drug Screen. Data for the mlh1 strain (AID 171);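 also: 0% = growth of vehicle-treated control cultures of the same strain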; settings: S. cerevisiae mlh1 strain growth inhibition, active compounds read high
Summary of the method: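 Compounds are applied to a genetically altered yeast strain, and its growth is compared with that of vehicle-treated cultures to give percent inhibition.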

[14] = NCI Yeast Anticancer Drug Screen. Data for the sgs1 strain (AID 173);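 also: 0% = growth of vehicle-only control cultures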; settings: S. cerevisiae sgs1 mutant, active compounds read high
Summary of the method: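 Compounds applied to genetically altered yeast; growth compared with vehicle-treated cultures to give % inhibition.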

[15] = NCI Yeast Anticancer Drug Screen. Data for the mlh1 rad18 strain (AID 175); settings: S. cerevisiae mlh1 rad18 strain growth inhibition, active compounds read high
Summary of the method: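 Cells of a genetically altered yeast strain, deficient in DNA damage repair, were treated with compound. Their growth was then compared with that of vehicle-treated cultures to give inhibition.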

[16] = NCI Yeast Anticancer Drug Screen. Data for the rad18 strain (AID 177); settings: S. cerevisiae rad18 mutant growth inhibition, active compounds read high
Summary of the method: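 Compounds are applied to a repair-deficient yeast strain, and growth is compared with that of vehicle-treated cultures to give percent inhibition.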

[17] = at 5.0 µM (retest, dose inferred, filed as 0.5)
[18] = at 50.0 µM (retest, dose inferred, filed as 5.0)

Measured: growth inhibition

Nc1ccc2cc(Br)ccc2c1Br
inactive: [1]; at 1.2 µM -6% | [1]; at 3.7 µM 1% | [1]; at 11.0 µM 1% | [1]; at 33.0 µM 3% | [1]; at 100.0 µM 52% | [2]; at 1.2 µM -2% | [2]; at 3.7 µM -3% | [2]; at 11.0 µM -3% | [2]; at 33.0 µM -5% | [2]; at 100.0 µM -1% | [3]; at 1.2 µM 1% | [3]; at 3.7 µM 7% | [3]; at 11.0 µM 23% | [3]; at 33.0 µM 19% | [3]; at 100.0 µM 49% | [4]; at 1.2 µM -4% | [4]; at 3.7 µM -1% | [4]; at 11.0 µM -1% | [4]; at 33.0 µM -1% | [4]; at 100.0 µM 4% | [5]; at 1.2 µM -2% | [5]; at 3.7 µM 1% | [5]; [17] 13% | [5]; at 11.0 µM 8% | [5]; at 33.0 µM 2% | [5]; [18] 27% | [5]; at 50.0 µM 4.6% | [5]; at 100.0 µM 26% | [6]; at 1.2 µM 0% | [6]; at 3.7 µM -1% | [6]; [17] -5% | [6]; at 11.0 µM -2% | [6]; at 33.0 µM -2% | [6]; [18] 1% | [6]; at 100.0 µM 1% | [7]; at 1.2 µM -6% | [7]; at 3.7 µM 0% | [7]; at 11.0 µM 7% | [7]; at 33.0 µM 5% | [7]; at 100.0 µM 26% | [8]; [17] 15% | [8]; [18] 14% | [8]; at 50.0 µM 18% | [9]; at 1.2 µM -2% | [9]; at 3.7 µM -2% | [9]; at 11.0 µM -3% | [9]; at 33.0 µM -5% | [9]; at 100.0 µM 2% | [10]; [17] 3% | [10]; [18] 9% | [10]; at 50.0 µM -23% | [11]; at 1.2 µM 3% | [11]; at 3.7 µM 3% | [11]; [17] 22% | [11]; at 11.0 µM 1% | [11]; at 33.0 µM 4% | [11]; [18] 47% | [11]; at 100.0 µM 6% | [12]; at 1.2 µM -1% | [12]; at 3.7 µM -8% | [12]; at 11.0 µM -5% | [12]; at 33.0 µM -6% | [12]; at 100.0 µM 28% | [13]; at 1.2 µM -2% | [13]; at 3.7 µM 1% | [13]; at 11.0 µM 3% | [13]; at 33.0 µM 1% | [13]; at 100.0 µM 20% | [14]; at 1.2 µM -24% | [14]; at 3.7 µM -22% | [14]; at 11.0 µM -17% | [14]; at 33.0 µM -9% | [14]; at 100.0 µM 30% | [15]; [17] 28% | [15]; [18] 57% | [16]; at 1.2 µM -4% | [16]; at 3.7 µM -1% | [16]; at 11.0 µM 7% | [16]; at 33.0 µM -3% | [16]; at 100.0 µM 20%
active: [6]; at 50.0 µM 90.2% | [11]; at 50.0 µM 88.5% | [15]; at 50.0 µM 91.2%

CC(C)Cc1ncc(CCCN=C(N)N)[nH]c1=O
inactive: [1]; at 1.2 µM -7% | [1]; at 3.7 µM -10% | [1]; at 11.0 µM -5% | [1]; at 33.0 µM -1% | [1]; at 100.0 µM -5% | [2]; at 1.2 µM 0% | [2]; at 3.7 µM 1% | [2]; at 11.0 µM 4% | [2]; at 33.0 µM 3% | [2]; at 100.0 µM 6% | [3]; at 1.2 µM -2% | [3]; at 3.7 µM -13% | [3]; at 11.0 µM 0% | [3]; at 33.0 µM 9% | [3]; at 100.0 µM 9% | [4]; at 1.2 µM -2% | [4]; at 3.7 µM -5% | [4]; at 11.0 µM -3% | [4]; at 33.0 µM -6% | [4]; at 100.0 µM -6% | [5]; at 1.2 µM -14% | [5]; at 3.7 µM -19% | [5]; [17] -5% | [5]; at 11.0 µM -21% | [5]; at 33.0 µM -20% | [5]; [18] 4% | [5]; at 100.0 µM 2% | [6]; at 1.2 µM -4% | [6]; at 3.7 µM -2% | [6]; [17] 3% | [6]; at 11.0 µM -3% | [6]; at 33.0 µM -5% | [6]; [18] 49% | [6]; at 100.0 µM -3% | [7]; at 1.2 µM 0% | [7]; at 3.7 µM 1% | [7]; at 11.0 µM 15% | [7]; at 33.0 µM 11% | [7]; at 100.0 µM -2% | [8]; [17] 1% | [8]; [18] 38% | [9]; at 1.2 µM -4% | [9]; at 3.7 µM -5% | [9]; at 11.0 µM -13% | [9]; at 33.0 µM -11% | [9]; at 100.0 µM -7% | [10]; [17] -7% | [10]; [18] 38% | [11]; at 1.2 µM -9% | [11]; at 3.7 µM -6% | [11]; [17] -6% | [11]; at 11.0 µM -10% | [11]; at 33.0 µM -14% | [11]; at 100.0 µM -14% | [12]; at 1.2 µM 6% | [12]; at 3.7 µM 12% | [12]; at 11.0 µM 15% | [12]; at 33.0 µM 17% | [12]; at 100.0 µM 14% | [13]; at 1.2 µM -11% | [13]; at 3.7 µM -6% | [13]; at 11.0 µM -6% | [13]; at 33.0 µM -4% | [13]; at 100.0 µM -1% | [14]; at 1.2 µM -13% | [14]; at 3.7 µM -12% | [14]; at 11.0 µM -6% | [14]; at 33.0 µM -3% | [14]; at 100.0 µM -8% | [15]; [17] 2% | [15]; [18] 55% | [15]; at 50.0 µM 33.4%
active: [5]; at 50.0 µM 82.8% | [6]; at 50.0 µM 77.8% | [8]; at 50.0 µM 84.2% | [10]; at 50.0 µM 74.5% | [11]; [18] 91% | [11]; at 50.0 µM 81.8%

Reference: PubChem BioAssay (NCI)
